Measured values as given in PubChem BioAssay.
Unmarked numbers belong to inactive results. For some assays here: Measured potencies and affinities stand elsewhere. Active and inactive are the calls of the source. Unless noted, the rule behind the calls is not given here. Non-standard residues stand in square brackets, D forms with d. Residues, ends and D or L forms follow the SMILES beside them. *: point of attachment. Butanoyl(4-(4-HOPh)) = O=C(CCCc1ccc(O)cc1)*

Key:
[1] = antimalarial activity against Dd2 strain (AID 2302;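 active = growth inhibition above 50% at the single 2 µM test dose, taken to imply half-maximal potency below 2 µM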;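 note: 0% = DMSO untreated growth and 100% = chloroquine plus artemisinin killed control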); details: P. falciparum Dd2 in RBCs, LDH growth readout, 72 h; at 2 µM; stronger effect = higher value
[2] = HepG2 cytotoxicity, primary screen, cytotoxicity control for P. falciparum antimalarial project, cell-based, ATP luminescence (AID 2303;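 active = inhibition above 50%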;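 note: 0% = DMSO wells and 100% = digitonin-killed cells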); details: HepG2 viability, 24-48 h, at 10 µM, stronger effect = higher value
[3] = target: L-lactate dehydrogenase (Plasmodium falciparum (isolate CDC / Honduras)) (UniProt Q27743); assay: PfLDH activity inhibition – cell lysate, 3D7 strain, counter-screen for P. falciparum growth inhibition project (AID 2304);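 note: 0% = vehicle and 100% = reference inhibitor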; details: P. falciparum 3D7 crude extract, LDH APAD/NBT absorbance; at 2 µM; stronger effect = higher value
L-lactate dehydrogenase (Plasmodium falciparum (isolate CDC / Honduras)), sequence (Q27743 whole entry, looked up): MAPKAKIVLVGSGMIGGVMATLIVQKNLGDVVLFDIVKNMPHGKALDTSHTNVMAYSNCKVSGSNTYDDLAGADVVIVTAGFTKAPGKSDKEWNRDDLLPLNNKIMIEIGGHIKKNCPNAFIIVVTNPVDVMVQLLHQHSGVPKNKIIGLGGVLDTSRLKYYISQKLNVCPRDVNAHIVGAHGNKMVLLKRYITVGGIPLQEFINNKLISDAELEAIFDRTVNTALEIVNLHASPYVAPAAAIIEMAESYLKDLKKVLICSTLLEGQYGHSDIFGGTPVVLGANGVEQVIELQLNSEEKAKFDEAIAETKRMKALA

[4] = inhibition of 3D7 malaria parasite growth – strain 3D7 (AID 2306);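 note: 0% = DMSO wells and 100% = chloroquine plus artemisinin control wells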; details: P. falciparum 3D7 erythrocytic growth, LDH absorbance, 72 h; at 2 µM; stronger effect = higher value
[5] = target: Calcium-dependent protein kinase 1 (Plasmodium falciparum (isolate 3D7)) (UniProt P62344); assay: PfCDPK1 kinase inhibitors, biochemical, TCAMS library (AID 1159585; cut-off not given, nearly all actives have IC50 up to about 0.98 µM;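 note: inhibitors leave more ATP so luminescence rises with inhibition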); details: recombinant PfCDPK1, Kinase-Glo ATP depletion luminescence
Calcium-dependent protein kinase 1 (Plasmodium falciparum (isolate 3D7)), sequence (P62344 whole entry, looked up): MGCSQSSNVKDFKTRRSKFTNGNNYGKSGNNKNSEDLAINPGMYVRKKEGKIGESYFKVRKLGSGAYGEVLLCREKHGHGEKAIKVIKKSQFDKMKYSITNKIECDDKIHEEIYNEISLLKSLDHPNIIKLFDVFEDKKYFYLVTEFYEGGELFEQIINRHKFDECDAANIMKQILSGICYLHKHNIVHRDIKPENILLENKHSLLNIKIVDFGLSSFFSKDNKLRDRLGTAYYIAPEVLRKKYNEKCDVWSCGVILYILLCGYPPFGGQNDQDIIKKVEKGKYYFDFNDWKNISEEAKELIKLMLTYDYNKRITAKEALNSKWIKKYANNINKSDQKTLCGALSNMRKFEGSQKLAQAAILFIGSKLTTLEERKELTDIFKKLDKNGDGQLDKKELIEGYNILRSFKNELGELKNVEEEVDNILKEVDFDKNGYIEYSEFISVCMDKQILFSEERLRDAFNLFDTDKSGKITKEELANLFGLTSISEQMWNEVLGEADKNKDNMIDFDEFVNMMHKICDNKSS

[6] = target: Plasmodium falciparum protein kinase 6 (PK6, PF3D7_1337100) (UniProt Q8IDW1); assay: PfPK6 kinase inhibitors, biochemical, TCAMS library (AID 1159586); details: recombinant PfPK6, Kinase-Glo ATP depletion luminescence
Plasmodium falciparum protein kinase 6 (PK6, PF3D7_1337100), sequence (Q8IDW1 1-305): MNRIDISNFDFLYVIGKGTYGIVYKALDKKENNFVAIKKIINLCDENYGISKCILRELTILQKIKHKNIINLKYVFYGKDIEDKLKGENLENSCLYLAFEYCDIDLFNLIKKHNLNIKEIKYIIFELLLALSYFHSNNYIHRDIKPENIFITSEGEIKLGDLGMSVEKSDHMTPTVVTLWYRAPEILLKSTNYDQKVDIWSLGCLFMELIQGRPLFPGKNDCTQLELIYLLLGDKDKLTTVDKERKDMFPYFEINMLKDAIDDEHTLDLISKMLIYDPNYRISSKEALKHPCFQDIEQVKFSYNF

[7] = target: Protein kinase 7 (PK7), Plasmodium falciparum 3D7 (PF3D7_0213400) (UniProt Q7YTF7); assay: inhibition of Plasmodium PK7 catalytic activity – biochemical, TCAMS antimalarial set, Kinase-Glo luminescence (AID 1159587); details: recombinant PfPK7, Kinase-Glo ATP depletion luminescence
Protein kinase 7 (PK7), Plasmodium falciparum 3D7 (PF3D7_0213400), sequence (Q7YTF7 1-343): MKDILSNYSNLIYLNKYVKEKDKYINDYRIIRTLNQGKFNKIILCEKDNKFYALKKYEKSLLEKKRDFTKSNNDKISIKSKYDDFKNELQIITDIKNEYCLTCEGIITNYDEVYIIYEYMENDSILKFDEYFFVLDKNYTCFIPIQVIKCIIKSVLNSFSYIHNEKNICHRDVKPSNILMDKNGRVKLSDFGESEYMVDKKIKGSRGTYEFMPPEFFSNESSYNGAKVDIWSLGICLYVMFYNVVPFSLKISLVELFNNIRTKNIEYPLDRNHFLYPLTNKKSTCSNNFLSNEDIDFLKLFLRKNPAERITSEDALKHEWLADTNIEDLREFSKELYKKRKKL

[8] = target: Calcium-dependent protein kinase 4 (Plasmodium falciparum (isolate 3D7)) (UniProt Q8IBS5); assay: PfCDPK4 kinase inhibitors, biochemical, TCAMS library (AID 1159588; cut-off not given, nearly all actives have IC50 up to about 0.91 µM); details: recombinant PfCDPK4, Kinase-Glo ATP depletion luminescence
Calcium-dependent protein kinase 4 (Plasmodium falciparum (isolate 3D7)), sequence (Q8IBS5 whole entry, looked up): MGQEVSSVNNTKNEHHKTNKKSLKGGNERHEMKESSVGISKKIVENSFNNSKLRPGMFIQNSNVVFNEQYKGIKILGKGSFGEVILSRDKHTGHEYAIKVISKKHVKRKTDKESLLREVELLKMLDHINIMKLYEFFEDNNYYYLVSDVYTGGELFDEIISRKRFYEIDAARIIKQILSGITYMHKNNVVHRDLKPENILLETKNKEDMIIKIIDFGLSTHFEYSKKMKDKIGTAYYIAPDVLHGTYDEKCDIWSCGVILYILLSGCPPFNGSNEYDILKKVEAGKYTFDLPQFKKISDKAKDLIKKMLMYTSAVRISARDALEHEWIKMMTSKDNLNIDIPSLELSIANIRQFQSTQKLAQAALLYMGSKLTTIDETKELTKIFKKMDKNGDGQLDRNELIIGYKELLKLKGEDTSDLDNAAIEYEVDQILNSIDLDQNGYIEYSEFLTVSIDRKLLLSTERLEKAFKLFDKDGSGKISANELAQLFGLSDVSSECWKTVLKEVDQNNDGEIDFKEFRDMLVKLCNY

SMILES	growth inhibition [1]	inhibition [2]	inhibition [3] [%]	growth inhibition [4]	outcome [5]	outcome [6]	outcome [7]	outcome [8]
N/C(=N\c1cccc(Cc2ccc([N+](=O)[O-])cc2)n1)Nc1ccccc1	19%	28%	4	96% (active)	inactive	inactive	inactive	inactive
O=C(/C=C/c1ccc(Cl)cc1Cl)NCCCCCN1CCC(c2c[nH]c3ccccc23)CC1	9%	95% (active)	1	99% (active)	inactive	inactive	inactive	inactive
Cc1cc(N2CCCC2)nc(Nc2ccc(NC(=O)C(C)C)cc2)n1	36%	40%	2	97% (active)	inactive	inactive	inactive	inactive
COc1ccc(NC(=O)c2ccc3cc4ccccc4cc3c2)cc1N1CCN(C)CC1	29%	38%	1	86% (active)	inactive	inactive	inactive	inactive
Cc1cc([N+](=O)[O-])ccc1NC(=O)Nc1cccc(C(F)(F)F)c1	100% (active)	15%	-1	102% (active)	inactive	inactive	inactive	inactive
COc1cccc(Nc2nc(N)c3ccccc3n2)c1	47%	18%	-2	88% (active)	inactive	inactive	inactive	inactive
O=C(/C=C/c1cccc(OC(F)(F)F)c1)NCCCCCN1CCC(c2c[nH]c3ccccc23)CC1	13%	27%	-6	93% (active)	inactive	inactive	inactive	inactive
COc1ccc(CNC(=O)NC2CCN(c3ccnc(Nc4ccc(F)cc4)n3)CC2)cc1	4%	16%	-6	87% (active)	inactive	inactive	inactive	inactive
CCC(C)NC(=O)Nc1ccc(-c2cccc(-c3nc4ccc(C(F)(F)F)cc4[nH]3)c2)cc1 (stereo not given)	-1%	45%	0	97% (active)	inactive	inactive	inactive	inactive
COc1cc(OC)cc(-c2nn(-c3ccc([N+](=O)[O-])cc3Cl)c(=S)n2Cc2ccco2)c1	100% (active)	15%	2	101% (active)	inactive	inactive	inactive	inactive
COc1ccc(CC(=O)NC(CCN2CCC3(CCc4ccccc43)CC2)c2ccc(Cl)c(Cl)c2)cc1 (stereo not given)	75% (active)	28%	-1	90% (active)	inactive	inactive	inactive	inactive
NC(=O)c1ccc(C(=O)Nc2cccc(-c3cccc(-c4nc5ccc(C(F)(F)F)cc5[nH]4)c3)c2)cc1	36%	63% (active)	-5	100% (active)	inactive	inactive	inactive	inactive
O=C(C1COc2ccccc2O1)N(CCCn1ccnc1)Cc1csc(-c2ccc(CNCc3ccccc3)cc2)n1 (stereo not given)	18%	15%	-1	100% (active)	inactive	inactive	inactive	inactive
CCCCN1CCN(c2cc(NS(=O)(=O)c3ccc(C(=O)Nc4ccc(C(F)(F)F)cc4)cc3)ccc2OC)CC1	20%	17%	-3	99% (active)	inactive	inactive	inactive	inactive
COc1ccc2nccc(N3CCC(CCNCc4cc5c(cn4)OCCO5)CC3)c2n1	101% (active)	18%	7	100% (active)	inactive	inactive	inactive	inactive
C#CCOc1ccc(N2C(N)=NC(N)=NC2(C)C)cc1	-3%	43%	6	94% (active)	inactive	inactive	inactive	inactive
Cc1ccc(Nc2ccnc3cc(-c4nccs4)ccc23)cc1C(O)c1ccccc1 (stereo not given)	83% (active)	23%	-8	85% (active)	inactive	inactive	inactive	inactive
O=[N+]([O-])c1cccc(CNC2CCN(Cc3ccc(C(F)(F)F)cc3)CC2)c1	28%	0%	1	99% (active)	inactive	inactive	inactive	inactive
O=S(=O)(NCCN1CCCC1)c1cccc(-c2ccc(CNCc3ccsc3)cc2)c1	31%	33%	6	101% (active)	inactive	inactive	inactive	inactive
CC(CN1CCN(C)CC1)C(=O)Nc1cccc(-c2ccc(-c3nc4ccccc4[nH]3)s2)c1 (stereo not given)	59% (active)	2%	2	97% (active)	inactive	inactive	inactive	inactive

SMILES	growth inhibition [1]	inhibition [2]	inhibition [3] [%]	growth inhibition [4]	outcome [5]	outcome [6]	outcome [7]	outcome [8]
CCOC(=O)c1ccc(NC(=O)Nc2cccc(-c3cccc(-c4nc5ccccc5[nH]4)c3)c2)cc1	99% (active)	76% (active)	-3	100% (active)	inactive	inactive	inactive	inactive
O=C(Cc1cccc(Cl)c1)N1CCc2cc3nccc(N4CCN5CCC[C@H]5C4)c3cc21	4%	14%	4	96% (active)	inactive	inactive	inactive	inactive
O=C(NCC(=O)N1CCC[C@H]1C(=O)O)[C@@H](Cc1ccccc1)NC(=O)[C@@H]1CCCN1C(=O)CCCc1ccc(O)cc1 ({Butanoyl(4-(4-HOPh))}-P[dF]GP-OH)	1%	1%	3	81% (active)	inactive	inactive	inactive	inactive
CCC1CCCCN1S(=O)(=O)c1ccc(NC(=O)c2cc(C)on2)cc1 (stereo not given)	53% (active)	0%	0	86% (active)	inactive	inactive	inactive	inactive
O=C(N[C@@H](Cc1ccccc1)C(=O)NCCN1CCOCC1)c1ccc(O)c(-c2ccc(Cl)c(Cl)c2)c1	31%	-4%	5	97% (active)	inactive	inactive	inactive	inactive
CN1CCN(CC(=O)Nc2ccc(-c3ccc(-c4nc5ccccc5[nH]4)s3)cc2)CC1	49%	12%	-1	101% (active)	inactive	inactive	inactive	inactive
COc1ccccc1-c1sccc1C(=O)NC1(c2cc(Cl)cc(Cl)c2)CCCC1	95% (active)	-5%	-3	88% (active)	inactive	inactive	inactive	inactive
CCCN(CC1CC1)c1ncc(-c2cccc(CNCc3ccccc3O)c2)cn1	98% (active)	15%	-8	97% (active)	inactive	inactive	inactive	inactive
Nc1nc(N)c2c(Cl)c(CNc3cccc(C(=O)O)c3)ccc2n1	97% (active)	69% (active)	7	93% (active)	inactive	inactive	inactive	inactive
COc1ccccc1CCNc1nc(C)cc(N[C@@H](Cc2ccccc2)C(=O)NCCc2ccccc2)n1	89% (active)	16%	-3	100% (active)	inactive	inactive	inactive	inactive
CC(C)NCc1ccc(-c2ccc(-c3nc4ccc(C(F)(F)F)cc4[nH]3)s2)cc1	94% (active)	30%	1	101% (active)	inactive	inactive	inactive	inactive
CCC(Cc1ccccc1)c1cc(O)c(Cc2ccc(-c3ccccc3)cc2)c(=O)o1 (stereo not given)	-3%	3%	-1	89% (active)	inactive	inactive	inactive	inactive
CCNc1cc(C(=O)N[C@@H](Cc2cccc(F)c2)[C@H](O)CNC(C)CCCC(C)C)cc(N2CCCCS2(=O)=O)c1 (stereo not given in full)	97% (active)	-3%	-4	98% (active)	inactive	inactive	inactive	inactive
CN(C)Cc1ccc(-c2cc3ncnc(Nc4ccc(OCc5cccc(F)c5)c(Cl)c4)c3s2)[nH]1	87% (active)	53% (active)	6	99% (active)	inactive	inactive	inactive	inactive
COc1ccc2nccc([C@@H](O)CN3CCC(NC(=O)c4cc5c(F)cc(F)cc5[nH]4)CC3)c2n1	74% (active)	32%	-3	101% (active)	inactive	inactive	inactive	inactive
Cc1c(CNCCN2CCCCC2)c(C(=O)O)c(C)n1Cc1ccc(Cl)cc1	93% (active)	4%	-6	97% (active)	inactive	inactive	inactive	inactive
COc1ccccc1Nc1nc(C)cc(NCc2ccc(-n3ccnc3)cc2)n1	10%	5%	-2	90% (active)	inactive	inactive	inactive	inactive
COc1cc(C=NNc2cc(C)nc3ccccc23)cc(OC)c1OC	95% (active)	5%	-1	102% (active)	inactive	inactive	inactive	inactive
COc1cccc(CNC(=O)[C@@H]2CN(C(=O)c3ccccc3)CCN2)c1	-1%	4%	-2	92% (active)	inactive	inactive	inactive	inactive
Cc1cccc2[nH]c(-c3cccc(-c4ccc(NC(=O)C(=O)c5cccn5C)cc4)c3)nc12	46%	45%	-1	101% (active)	inactive	inactive	inactive	inactive
